Source: PubChem BioAssay (National Center for Advancing Translational Sciences (NCATS))
KinaseGlo FLuc = Counterscreen for Luciferase (Kinase-Glo TM) Inhibition; Luciferin 4-monooxygenase (Photuris pensylvanica), Q27757; Kinase-Glo luciferase, ATP luminescence, 8 min; Potency, µM (titrated, usually from 38.3 µM), actives largely listed as inhibitors; hit rate 0.28% among 200,000; AID 1379, 2008; also: nearly all actives have a fitted effect of over 60% in size
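Inhibition of Kinase-Glo luciferase light generation was assessed at 10 uM ATP in pH 7.2 imidazole buffer, with luminescence measured after eight minutes at ambient temperature.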
FLuc counter = qHTS profiling assay for firefly luciferase inhibitor/activator using purifed enzyme and Km concentrations of substrates (counterscreen for miR-21 project) | Luciferin 4-monooxygenase (Photinus pyralis), P08659 | purified FLuc, Km substrates, luminescence inhibition | Potency, µM (titrated, usually from 57.5 µM), hits mostly inhibitors | hit rate 6.9% among 360,000; also: nearly all actives have a fitted effect of over 55% in size
Target sequence (P08659 whole entry, looked up): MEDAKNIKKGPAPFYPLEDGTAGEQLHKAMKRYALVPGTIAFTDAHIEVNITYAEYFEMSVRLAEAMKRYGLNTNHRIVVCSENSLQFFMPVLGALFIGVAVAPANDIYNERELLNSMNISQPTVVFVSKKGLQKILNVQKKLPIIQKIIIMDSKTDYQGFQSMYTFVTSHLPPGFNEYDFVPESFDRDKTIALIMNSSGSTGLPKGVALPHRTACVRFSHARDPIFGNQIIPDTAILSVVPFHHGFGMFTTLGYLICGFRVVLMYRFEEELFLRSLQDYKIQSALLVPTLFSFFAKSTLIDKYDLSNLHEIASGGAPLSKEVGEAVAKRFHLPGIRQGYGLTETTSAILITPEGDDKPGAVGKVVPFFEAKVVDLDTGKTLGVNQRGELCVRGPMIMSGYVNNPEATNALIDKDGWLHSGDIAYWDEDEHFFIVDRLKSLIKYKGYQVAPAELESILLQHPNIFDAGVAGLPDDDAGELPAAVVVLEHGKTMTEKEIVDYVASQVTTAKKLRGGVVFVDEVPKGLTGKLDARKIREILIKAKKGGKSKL
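Biochemical qHTS of compounds, final roughly 60 µM downward over six points, against 10 nM purified firefly luciferase using Km concentrations of substrates (10 uM D-luciferin, 10 uM ATP) in Tris acetate pH 7.5 buffer; luminescence output.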
SMN2 splice up = qHTS Assay for Enhancers of SMN2 Splice Variant Expression. hit rate 2.8% among 210,000. HEK293 SMN2-luciferase splicing reporter, luminescence, 30-36 h. Potency, µM (highest dose often 46.1 µM), most hits filed as activators; also: nearly all actives have a fitted effect of over 55% in size
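HEK293 cells carry an SMN2 […]–luciferase reporter in which exon 7 inclusion puts luciferase in frame. Cells were plated 10-12 h before compound addition, then incubated 30-36 h at 37C. ONE-Glo luminescence was read; sodium butyrate at 4.5 mM final served as control.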
NPC1 prom act = qHTS Assay for NPC1 Promoter Activators. AID 485313, 2010. Potency, µM (series often up to 9.22 µM), usual class: activators. hit rate 2.4% among 320,000. Huh7 NPC1 promoter luciferase reporter, 24 h; also: nearly all actives have a fitted effect of over 60% in size
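Cells: Huh7 expressing luciferase under the NPC1 promoter, 1500/well. Seeded 2 h, compound added, incubated 24 h at 37 °C. Luciferase reagent, 10 min ambient, then luminescence.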
ELG1 genotoxic = qHTS screen for small molecules that induce genotoxicity in human embryonic kidney (HEK293T) cells expressing luciferase-tagged ELG1. HEK293T ELG1-luciferase reporter, luminescence, 16 h. Potency, µM (doses to about 46 µM), most hits filed as activators. hit rate 1.3% among 330,000. AID 504466, 2011; also: nearly all actives have a fitted effect of over 60% in size
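Cells (2,000/well) expressing the ELG1-luciferase fusion are dosed by pin tool and kept 16 hr at 37 °C, 5% CO2. Signal comes from ONE-Glo luciferase reagent after 30 min at room temperature.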
Rab9 prom act = qHTS Assay for Rab9 Promoter Activators | hit rate 2.8% among 320,000 | Huh7 Rab9 promoter-luciferase reporter, luminescence, 24 h | Potency, µM (titrated, usually from 9.22 µM), usual class: activators; also: nearly all actives have a fitted effect of over 60% in size
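Quantitative HTS format; Huh7 Rab9-luciferase reporter cells (1500/well) receive compound 2 h post-plating, incubate 24 h at 37 °C, then get luciferase reagent for 10 min before luminescence reading.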
Numbers stand for hits; n = inactive; u = inconclusive; x = no result given; ! = not confirmed by another sample; [ ] = remark or other dose. In the library only some 7.3% were active in any assay of this set; here they are far more common. Calls follow the shape of the dose curve; as a rule, active = well fitted curve in the direction sought with a large enough effect; inconclusive = small, poorly fitted or top-dose-only effect, or another doubt; inactive = no such curve, though single readings can be large; an effect the other way counts as inactive or inconclusive.

SMILES	KinaseGlo FLuc	FLuc counter	SMN2 splice up	NPC1 prom act	ELG1 genotoxic	Rab9 prom act
Cc1ccc2nc(-c3cccnc3SCC(=O)N3c4ccccc4CC3C)[nH]c2c1 (stereo not drawn)	u	5.4µM	14µM	u	u	u
COc1ccc(CCNC(=O)c2ccc(SC)cc2OC)cc1	n	n	n	n	n	n
Cc1csc(NC(=O)c2ccoc2C)n1	u	u	13µM	u	u	u
CCOC(=O)CC(NC(=O)CCc1c(C)nc2c(c1C)c(=O)n(C)c(=O)n2C)c1ccc(OCC)c(OC)c1 (stereo not drawn)	x	n	n	x	x	x
O=c1c2cccnc2n(Cc2ccc(Cl)cc2)c(=O)n1Cc1ccc(F)cc1	x	n	n	x	x	x
Cc1ccc(C(=O)CNc2ccc(Br)cc2)cc1	n	n	n	n	n	n
Cn1nccc1C(=O)N/N=C/c1c(O)ccc2ccccc12	x	u	x	n	u	n
O=C(Nc1nc2ccccc2[nH]1)C1CCCO1 (stereo not drawn)	n	u	n	u	n	u
O=C(c1cc2nc(-c3ccco3)cc(C(F)(F)F)n2n1)N1CCCCCC1	n	21µM	n	n	n	n
COc1cc(/C=N/n2c(-c3ccc4c(c3)NC(=O)CO4)csc2=Nc2cccc(C)c2)ccc1O	n	u	n	n	n	n
Cc1cn(S(=O)(=O)c2ccc(F)c(Cl)c2)cn1	x	n	n	x	x	x
c1ccc(OCc2nc3ccccc3[nH]2)cc1	n	12µM	13µM	2.8µM	u	4µM
Cc1cc(C)c2oc(-c3cccc(NC(=O)c4ccco4)c3)nc2c1	x	2.7µM	n	x	x	x
Cc1ccc2nc(-c3ccc(NC(=O)CSc4nccc(=O)[nH]4)cc3)sc2c1	n	2.7µM	8.9µM	1.4µM	u	0.4µM
COc1ccc(C2C=C(c3ccccc3)Nc3nc(NS(=O)(=O)c4ccccc4)nn32)cc1 (stereo not drawn)	x	n	x	x	x	x
O=c1[nH]c(CCl)nc2cc(-c3ccc(F)cc3)sc12	x	0.3µM	x	n	u	n
Cc1nc2ccccn2c1C(=O)/C=C/c1ccc(F)cc1	n	3µM	n	2.8µM	n	u
Cc1cc(NS(=O)(=O)c2ccc(NC(=O)/C=C/c3ccccc3Cl)cc2)no1	x	8.49µM	x	n	n	n
COc1ccc(C(=O)OCn2nnc3ccccc3c2=O)cc1OC	n	n	n	n	n	n
CCOc1ccc(NC(=O)c2cccs2)c([N+](=O)[O-])c1	n	u	7.1µM	u	u	1.6µM
Cc1nc2cc(-c3cccc(Cl)c3)nn2c(N2CCN(C(=O)c3ccco3)CC2)c1C	n	17µM	n	n	n	n
COc1ccc(N2CCN(C(=O)CN3C(=O)CSc4c3c(C)nn4-c3ccccc3)CC2)cc1	x	n	x	x	x	x
CCOC(=O)c1noc2nc(C)n(CC(=O)Nc3ccc(OC)c(Cl)c3)c(=O)c12	x	n	x	x	x	x
Cc1cccc(C(=O)O/N=C/c2ccc(Br)cc2)c1	n	3.4µM	n	n	u	n
Cc1cc(/C=C2\C(=N)N3N=C(CC(=O)N4CCOCC4)SC3=NC2=O)c(C)n1-c1ccccc1	x	11µM	x	n	n	n
SMILES	KinaseGlo FLuc	FLuc counter	SMN2 splice up	NPC1 prom act	ELG1 genotoxic	Rab9 prom act
COc1ccc(CNC(=O)CCc2cn(C)c3ccccc23)cc1	x	n	x	x	x	x
N/C(=N\OC(=O)C12CC3CC(CC(C3)C1)C2)c1ccccc1	n	4.78µM	n	n	n	n
CCOc1ccc(CNC(=O)C2CCCN(c3nc4c(C)cc(C)cc4s3)C2)cc1 (stereo not drawn)	x	n	n	x	x	x
Cn1nnnc1SCCCNCc1cc(Cl)ccc1OCc1ccc(F)cc1	x	n	x	x	x	x
Cc1cc(C2=NNC(=NCc3ccccc3)SC2)c(C)n1-c1c(C)n(C)n(-c2ccccc2)c1=O	n	n	n	n	n	n
Cc1ccccc1-c1nnc(-c2ccc(Cl)cc2)o1	n	6.75µM	x	u	16.4µM	3.98µM
COc1cccc(C(=O)O/N=C(\N)c2ccc(C)cc2)c1	x	1.9µM	x	3.16µM	u	n
Cc1ccc(NC(=O)CCC(=O)c2cccs2)cc1	n	11µM	n	n	n	n
Cc1c(O)ccc(C(=O)COc2ccc(F)cc2)c1O	x	12µM	x	u	n	5µM
O=C(CSc1cccc[n+]1[O-])c1cc2ccccc2o1	n	19µM	n	u	u	u
O=c1cc(-c2ccccc2)[nH]n1-c1nc2ccccc2[nH]1	n	19µM	n	n	u	n
Cc1nn(-c2ccccn2)c2nc(-c3cccs3)cc(C(=O)NCc3ccco3)c12	n	6.75µM	x	n	n	n
COc1ccc(/C=C/C(=O)NC(=S)Nc2ccc(S(=O)(=O)Nc3cc(OC)ncn3)cc2)cc1	n	15.1µM	n	n	n	n
COCCn1c(=O)[nH]c2cc(C(=O)NCc3ccccc3Cl)ccc2c1=O	x	n	3.98µM	x	x	x
CCOc1ccc(CNC(=O)CCCn2c(=O)c3cccn3c3ccc(F)cc32)cc1	x	n	x	x	x	x
O=C(NCc1ccc(Cl)cc1)c1n[nH]c([N+](=O)[O-])c1Cl	n	21µM	n	n	u	n
c1ccc(-c2ccc(-c3ccc(C4=NCCN4)cc3)o2)cc1	n[7.66 µM]	x	n[9.22 µM]	x	x	x
CCCSc1nsc(NC(=O)CCC)n1	n	12µM	5.01µM	2.82µM	n	1.41µM
Cc1c(-c2ccccc2)c(=O)oc2c(CN3CCN(C)CC3)c(O)ccc12	x	n	x	x	x	x
Cc1ccc(N2C(=O)CCSC23C(=O)N(Cc2ccccc2)c2ccccc23)cc1F (stereo not drawn)	x	n	x	x	x	x
COc1ccc(N/C=C/C(=O)c2ccc(Oc3ncccn3)cc2)cc1	n	1.7µM	n	n	n	n
O=C(CN1C(=O)C2CCCCN2c2ccc(C(=O)N3CCCC3)cc21)NCc1cccc(Cl)c1 (stereo not drawn)	x	n	x	x	x	x
Cc1ccc(NC(=O)C2CC3CCC2C3)c(Br)c1 (stereo not drawn)	x	16.9µM	x	3.98µM	u	u
CCCS(=O)(=O)Nc1cc(-c2cn3cccc(C)c3n2)ccc1C	x	12µM	n	x	x	x
Cc1ccc(NC(=O)/C(C#N)=C(\N)C(Cl)(Cl)Cl)nc1	n	2.1µM	x	u	u	u
CCCOc1ccccc1/C=C(\C#N)C(=O)Nc1cccc(C)n1	x	11µM	x	n	n	n
CCC(=O)Nc1ccc2c(c1)nc1n2CCSC1	n	u	n	n	n	n
O=C(N/N=C/C1CC=CCC1)c1cc2ccccc2cc1O (stereo not drawn)	n	n	n	n	n	n
O=C(COc1ccccc1)Nc1nccs1	10µM	11µM	5µM	1µM	u	3.5µM
CNc1nc(-c2ccc(N(C)C)cc2)nc2ccccc12	n	x	n	x	x	x
